Data published in PubChem BioAssay AID743279 (National Center for Advancing Translational Sciences (NCATS), 2014).
Among all 360,000 compounds or so, about 17,000 (4.7%) were called active. Roughly 5% stayed inconclusive and do not appear here. Rule as the data show it: active = activity change below about -50%; inconclusive = mostly about -30% to -49%; inactive = weaker than that. Shown is part of a subset that was picked to be rich in actives.

Assay: qHTS for Inhibitors of Inflammasome Signaling: IL-1-beta AlphaLISA Primary Screen
Conditions: THP-1 LPS/ATP IL-1B secretion, 16 h; at 57.5 µM, hits give low values
In short: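 THP-1 cells pretreated 1 hr with compounds (up to 57.5 uM final), then stimulated with LPS (250 ng/mL final) plus ATP (1.25 mM final); secreted IL-1B measured by AlphaLISA after 16 hr, decreased signal indicating inhibition.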
% is scaled to controls: 0 for no effect and ±100 for the full control effect.

Row | SMILES | activity change
1 | Cc1ccc(C(=O)N2CCC(n3nccc3NC(=O)Nc3cccc(F)c3)CC2)cn1 | 8.12% (inactive)
2 | CCOc1ccc(N(CC(=O)NCC2CCCO2)S(=O)(=O)c2ccc(C)cc2)cc1 (stereo not given) | 7.07% (inactive)
3 | O=S1(=O)CCN(Cc2ccccc2)CC1 | -15.7% (inactive)
4 | CSc1ncc(Sc2ccccc2)c(C(=O)O)n1 | 5.96% (inactive)
5 | COc1ccc(C2CC(c3cccs3)=Nc3ccccc3S2)cc1OC (stereo not given) | -56.2% (active)
6 | CCc1cc2c(NC(Cc3ccccc3)C(=O)O)ncnc2s1 (stereo not given) | 0% (inactive)
7 | Nc1cc(=O)n(Cc2ccccc2)c(=O)n1Cc1ccccc1 | -0.791% (inactive)
8 | CCC(=O)c1ccc(OCC(O)CN2CCN(c3cccc(C(F)(F)F)c3)CC2)cc1 (stereo not given) | -11.4% (inactive)
9 | C[C@@H]1CC2=C(C(=O)OC(C)(C)O2)[C@@H](C2CC2)O1 | 32.1% (inactive)
10 | COc1ccc(C(C(=O)NCc2ccccc2)n2c(=O)c(-c3ccccc3)nc3ccccc32)cc1 (stereo not given) | -6.01% (inactive)
11 | O=C(O)C(CCc1ccccn1)c1ccccc1 (stereo not given) | -10.2% (inactive)
12 | N#C/C=C\Oc1ccc(Cl)cc1N | -9.78% (inactive)
13 | Cc1ccc(NC(=O)COC(=O)CN2CCSC2=O)cc1F | 4.94% (inactive)
14 | CC1=CC(C)(C)Nc2ccc(OC(=O)C(Cc3ccccc3)N3C(=O)C4CCCCC4C3=O)cc21 (stereo not given) | -94.7% (active)
15 | O=C(COC(=O)/C=C/c1ccc2c(c1)OCO2)NC1CCS(=O)(=O)C1 (stereo not given) | -29.2% (inactive)
16 | CC(C)OCCCNC(=O)CN1C(=O)/C(=C/c2ccccc2F)Oc2ccccc21 | 14.1% (inactive)
17 | CN1OC[C@@H]2CN(C(=O)C(C)(C)C)[C@H](c3ccc(-n4ccnc4)cc3)C[C@@H]21 | -20.8% (inactive)
18 | CCC(CO)Oc1cc(NC(=O)c2cccc(F)c2)c2ncn(C(C)C)c2c1 (stereo not given) | -4.82% (inactive)
19 | Cc1ccc(-n2c(SCC(=O)N3CCC(C(=O)O)CC3)nc3ccccc3c2=O)cc1C | 6.5% (inactive)
20 | CC(=O)N1Cc2cc(C(=O)NCc3cccc(F)c3)nc(-c3cccc(C4=CCCC4)c3)c2[C@H]1CCO | -67.2% (active)
21 | CC(C)(C)C(=O)c1c(N)[nH]c(C(=O)c2ccccc2)c1-c1ccc(F)cc1 | 19.8% (inactive)
22 | COc1ccc(-c2csc3nc(-c4ccccc4F)oc(=O)c23)cc1OC | -84.4% (active)
23 | O=C(Cc1ccc(Br)cc1)N1CCN(c2ccccn2)CC1 | 8.64% (inactive)

Row | SMILES | activity change
24 | Cc1ccc(S(=O)(=O)NCC(=O)N(CC(=O)NC(C)(C)C)Cc2cccs2)cc1 | 14.4% (inactive)
25 | CC(C)NC(=O)N1Cc2cc(C(=O)NCC(F)(F)F)nc(-c3cccc(-c4cc5ccccc5o4)c3)c2[C@@H]1CCO | -22.8% (inactive)
26 | Nc1nc2cc(Cl)ccc2n1N | 32.9% (inactive)
27 | Cc1ccc(Nc2nc(C)cc(C)c2C(N)=O)cc1 | 19.4% (inactive)
28 | COc1cc(OC)c(C(=O)NNC(=O)c2ccc(NS(=O)(=O)c3cccs3)cc2)cc1OC | -0.853% (inactive)
29 | Cc1ccc(CNC(=O)C(=O)c2cn(CC(=O)N3CCOCC3)c3ccccc23)cc1 | -24.4% (inactive)
30 | CC1=NNC(=O)C1CCC(=O)N/N=C(\C)c1ccc(Cl)cc1 (stereo not given) | 6.73% (inactive)
31 | Cc1cc(Br)ccc1NC(=O)CCCOc1cc(=O)n(C)c2ccccc12 | -13.4% (inactive)
32 | COc1ccc(-c2cc3ncccc3cn2)cc1 | 15.7% (inactive)
33 | O=C(Nc1ccc(F)cc1)c1ccc(S(=O)(=O)NCc2cccnc2)cc1 | -4.04% (inactive)
34 | O=C(NN=CC=Cc1ccccc1)C(O)C(O)C(=O)NN=CC=Cc1ccccc1 (stereo not given) | -17.2% (inactive)
35 | O=S(=O)(NCCCN1CCOCC1)c1ccc(F)c(Cl)c1 | -0.644% (inactive)
36 | O=C1CCC(C(=O)OCC(=O)Nc2ccc(OC(F)F)cc2)=NN1 | -2.22% (inactive)
37 | CCOc1cc(C=NNC(=O)CCCC(=O)NN=Cc2ccc(O)c(OCC)c2)ccc1O | 0% (inactive)
38 | c1ccc(Nc2nc(N3CCOCC3)c3ccccc3n2)cc1 | -109% (active)
39 | Cc1ccc(-n2ncc3c(=O)n(-c4ccc(C)c(C)c4)c(-c4ccco4)nc32)cc1 | -18.4% (inactive)
40 | CC1(C(=O)NS(=O)(=O)c2cccc(F)c2)CCN1C(=O)Cc1ccc(Cl)cc1Cl (stereo not given) | -15.9% (inactive)
41 | CC1(C(=O)Nc2ccc3c(c2)OCCO3)CCN1C(=O)Cc1cc(F)ccc1F (stereo not given) | -2.62% (inactive)
42 | O=C(Nc1ccc2c(c1)OCCO2)C(C1CC1)N1CCC(Cc2ccccc2)CC1 (stereo not given) | 11.6% (inactive)
43 | O=C1C2C3C=CC(C4CC34)C2C(=O)N1/N=C/c1ccc(-c2ccccc2[N+](=O)[O-])o1 (stereo not given) | 5.29% (inactive)
44 | CC(Nc1nc(N2CCN(CCO)CC2)nc2ccccc12)c1ccccc1 (stereo not given) | -90.7% (active)
45 | COC(=O)c1ccc(COC(=O)c2cnc(Cl)c(Cl)c2)cc1 | -13.4% (inactive)
46 | COC(=O)CNS(=O)(=O)c1ccc(Cc2ccc(S(=O)(=O)NCC(=O)OC)cc2)cc1 | -100% (active)

Row | SMILES | activity change
47 | Oc1ccc2ccccc2c1N=Nc1nccs1 | -98.3% (active)
48 | Cc1ccc(C(=O)CSc2ccccc2C(=O)O)cc1 | 5.18% (inactive)
49 | Cc1ccc(N2CCN(C(=O)c3cccs3)CC2)c(C)c1 | -56% (active)
50 | Fc1ccc(-c2ccc(NCCN3CCOCC3)nn2)cc1 | -8.39% (inactive)
51 | CCCN(CCC)c1nc2c(C)cccn2c(=O)c1/C=C1/SC(=S)N(Cc2ccco2)C1=O | 8.74% (inactive)
52 | COC(=O)c1ccc2nc(-c3ccc(C)cc3)c(Cc3ccc(OC)cc3C)n2c1 | 16% (inactive)
53 | CC1=C(C(=O)N2CCOCC2)CC(CC(=O)NCc2cccc3ccccc23)C(=O)N1CCC1=CCCCC1 (stereo not given) | -8.18% (inactive)
54 | C#CCOCCOCCOCCNc1nc(N2CCN(C(=O)CCCCCCCCCCNC(=O)[C@H](CCCCN)n3cc(C)nn3)CC2)nc(N2CCN(C(=O)CCCCCCCCCCNC(=O)[C@H](CO)n3cc(CCCSC)nn3)CC2)n1 | -81.7% (active)
55 | Cc1ccc(S(=O)(=O)c2c[nH]c3ccc(Cl)cc3c2=O)cc1 | -2.27% (inactive)
56 | Cc1ccc(S(=O)(=O)N2CCN(C(=O)COC(=O)/C=C/c3cccc(Cl)c3)CC2)c(C)c1 | 23.3% (inactive)
57 | Cc1cccc(CN2CCN(C3CN(Cc4ccccc4)S(=O)(=O)C3)CC2)c1 (stereo not given) | 5.62% (inactive)
58 | CC(=O)OC(C)C[N+](C)(C)C (stereo not given) | -70.2% (active)
59 | Cc1ccc(CN2CCC(n3nccc3NC(=O)CCCc3ccccc3)CC2)o1 | 0% (inactive)
60 | O=C(COC(=O)c1ccncc1)Nc1ccc2c(c1)OCO2 | 7.7% (inactive)
61 | O=C(NCC1CCN(Cc2ccccc2Cl)CC1)Nc1cccc(Cl)c1 | -75% (active)
62 | COCCCn1c(=O)/c(=C/c2ccccc2OC(C)C)s/c1=C(\C#N)C(=O)Nc1ccc(C(=O)O)cc1 | -11.6% (inactive)
63 | CCCCc1nc(SCC(=O)Nc2nnc(C(C)C)s2)n[nH]1 | 10.5% (inactive)
64 | CCC(C(=O)Nc1c(C)cccc1C)n1c(-c2cc(C)cs2)nc2ccccc21 (stereo not given) | -9.28% (inactive)
65 | COc1ccc(C(=O)NC2CCN(C(=O)Nc3ccc(F)cc3)CC2)cc1 | 17.5% (inactive)
66 | CCOC(=O)C(=CNc1cccc(C)n1)C(=O)OCC | 16.2% (inactive)
67 | COCc1[nH]nc2c1C(C1C=CCCC1)C(C#N)=C(N)O2 (stereo not given) | -72.1% (active)
68 | CNCC[C@H](Oc1ccc(C(F)(F)F)cc1)c1ccccc1 | -68.4% (active)
69 | COc1cc(OC)cc(-c2nnc(N(C)C(=O)c3ccncc3)s2)c1 | -18.8% (inactive)

Row | SMILES | activity change
70 | O=C(/C(=N\O)n1cncn1)c1ccc(Br)cc1Br | -12.3% (inactive)
71 | CCCCOc1ccc(NC(=O)CSCC(=O)OCC)cc1 | -3.32% (inactive)
72 | O=C(Nc1ccc(S(=O)(=O)N2CCCCCC2)cc1)c1c(F)cccc1F | -9.91% (inactive)
73 | COC(c1ccccc1)(c1ccccc1)C(Oc1nc(C)cc(C)n1)C(=O)O (stereo not given) | 17.2% (inactive)
74 | OCCc1ccc(NCCc2ccco2)cc1 | -19.5% (inactive)
75 | Cc1c(NC(=O)c2coc(=O)c(Br)c2)c(=O)n(-c2ccccc2)n1C | -72.5% (active)
76 | Cc1ccc(S(=O)(=O)N2C[C@H]3C(=O)C[C@@H](c4cccc5ccccc45)N(S(=O)(=O)c4ccc(C)cc4)[C@H]3C[C@H]2c2ccc(Cl)cc2)cc1 | 0.625% (inactive)
77 | COC(=O)C1C(=O)NCC1c1ccc(OC)cc1 (stereo not given) | 5.62% (inactive)
78 | CC1=NC2(CCCc3c2no[n+]3[O-])N(O)C1(C)C (stereo not given) | 1.59% (inactive)
79 | CCc1nc(C)cn1S(=O)(=O)c1cc([N+](=O)[O-])ccc1Cl | -82.5% (active)
80 | CCC(C)(C)n1nnnc1CN1CCN(c2nc3ccc(C)cc3cc2C#N)CC1 | -68.2% (active)
81 | CC(C)(C)c1ccc(C(=O)NNC(=O)Cc2ccccc2)cc1 | 0.0784% (inactive)
82 | COc1ccccc1NC(=O)C(C)OC(=O)CC1CCCC1 (stereo not given) | 23.8% (inactive)
83 | O=C(Nc1ccc(C2CC2(Cl)Cl)cc1)c1cccc([N+](=O)[O-])c1 (stereo not given) | -90.4% (active)
84 | Cc1c(C(=O)NCC2CC2)sc(=O)n1Cc1cccc(F)c1 | -16.4% (inactive)
85 | Cc1cc(Nc2ccc(Br)cc2)nc2ccccc12 | -5.96% (inactive)
86 | O=C(/C=C/c1ccc(Cl)cc1Cl)NCc1ccco1 | -10.5% (inactive)
87 | CC(C)(C)CC(=O)Nc1nnc(SCC(=O)NCc2cccs2)s1 | -5.2% (inactive)
88 | CCOc1ccc(C(O)Cn2c(=N)n(CCN3CCCCC3)c3ccccc32)cc1 (stereo not given) | -60.3% (active)
89 | COc1cccc(-c2cnc(C(O)c3ccccc3OC)[nH]2)c1 (stereo not given) | 26.3% (inactive)
90 | O=C(COC(=O)c1ccccc1NC(=O)c1ccco1)Nc1ccc2c(c1)OC(F)(F)O2 | 22.1% (inactive)
